The values that follow come from PubChem BioAssay (NCI).

About 83,000 compounds went through this panel and 20% of them were active in at least one assay; those are over-represented in the sample as a whole.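 Note: values are percent growth. 100 is the growth of untreated cells, values between 100 and 0 indicate rising inhibition; between -100 and 0 indicates cell death.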 Unmarked numbers belong to inactive results. Active and inactive are the calls of the source. Rule for the calls: active = growth percent below 10; inactive = the rest.

The subject of the assay is MDA-MB-468 breast. The experiment in a line: NCI-60 one-dose screen, 48 h (100 = growth as untreated, 0 = no growth, -100 = all killed). To be noted: 10 µM unless noted.
Regarding `COC(C(=O)[C@@H](O)[C@@H](C)O)[C@@H]1Cc2cc3cc(O[C@H]4C[C@@H](O[C@H]5C[C@@H](O)[C@H](O)C(C)O5)[C@H](O)C(C)O4)c(C)c(O)c3c(O)c2C(=O)[C@H]1O[C@H]1C[C@@H](O[C@H]2C[C@@H](O[C@H]3C[C@@H](O)[C@H](OC)C(C)O3)[C@@H](O)C(C)O2)[C@H](O)C(C)O1` (stereo not given in full), the growth was -60% (active).
With `CCCCC[C@H]1C/C=C2/C(=O)C(Cl)=C[C@@H]2C/C=C\CCCC(=O)O1`, the growth was -26.7% (active).
For `CC1c2ccccc2-c2ccccc2N1C` (stereo not given) the value was 103%; for `CCc1ccc(Nc2cc(C)nc3nc(C)nn23)cc1`, -87.8% (active).
For `CCCCCCCCCCCCCCCCOc1ccc(C)cc1` the value was 106%.
`O=C(O)c1cccc(N/C=C/C(=O)c2cc3cc(Br)ccc3oc2=O)c1`: the growth is 96.1%.
On to `Fc1ccc2[nH]cc(-c3nc(-c4ccsc4)cs3)c2c1`, for which the growth was 69.6%.
For `CCNC(=O)Oc1ccc(/C(=C(/C)c2ccc(Cl)cc2)c2ccc(OCCN(C)C)cc2)cc1` the value was 67%.
With `CCNC(=O)Nc1nc2ccc(Oc3ccnc(C(=O)NC)c3)cc2s1`, the growth is 50.8%.
For `Cn1cc(-c2csc(-c3cn(CCN)c4ccccc34)n2)c2cccnc21`, the growth was 23.2%.
As for `COC(=O)[C@H](NC(=O)C1(C)CCC[C@]2(C)[C@H]3C[C@H]4C(C(C)C)=C[C@]3(CC[C@@H]12)[C@@H]1C(=O)CCC(=O)[C@@H]14)C(C)C` (stereo not given in full), the growth was 101%.
Turning to `NC(CSC(c1ccccc1)(c1ccccc1)c1ccccc1)C(=O)O` (stereo not given), the growth is 32.7%.
Turning to `C/C(=N\NC(=O)Nc1ccccc1)c1nnn(-c2ccc([N+](=O)[O-])cc2)c1C`, the growth was 104%.
Turning to `CCOC(=O)C(=Cc1cccc(Cl)c1)C(=O)OCC`, the growth is 37.9%.
For `Cc1cc(Nc2cccc(F)c2)nc(NCc2ccccc2)n1` the value was 16.2%.
Turning to `CCOC(=O)c1sc(/N=C2\NC(=O)/C(=C/c3ccc(N4CCN(C)CC4)cc3)S2)nc1C`, the growth is 111%.
For the compound `COC(=O)C1CCCN1C(=O)[C@@H]1CCCN1C(=O)[C@H](Cc1c[nH]c2ccccc12)NC(=S)Nc1cc(C(F)(F)F)cc(C(F)(F)F)c1` (stereo not given in full), the growth was 44.3%.
In the case of `N#Cc1ccc(OC(=O)Nc2ccc(Cl)c(Cl)c2)cc1`, the growth is 42.9%.
As for `Cc1ccc2c(c1)O/C(=C\c1ccc([N+](=O)[O-])o1)C2=O`, the growth was 23.3%.
For `COc1cc2cc(c1Cl)N(C)C(=O)C[C@H](OC(=O)[C@H](C)N(C)C(=O)CCS)C[C@]1(C)O[C@H]1[C@H](C)[C@@H]1C[C@@](O)(NC(=O)O1)[C@H](OC)/C=C/C=C(\C)C2` the value was 42%; for `O=C(Nc1ncc(Cc2ccc(Cl)cc2)s1)C1=NCCCCN1`, 102%.
`C[C@@H]1CC[C@H]2[C@@H](C)C(O)O[C@@H]3O[C@]4(C)CC[C@@H]1[C@]32OO4` (stereo not given in full): the growth is 27.7%.
Take `OCC1OC(O)C(O)C(O)C1O` (stereo not given): the growth was 121%.
For the compound `O=S(=O)(NCCCNc1nccc(-c2c(-c3ccc(F)cc3)nc3sccn23)n1)c1ccc2ccccc2c1`, the growth is 51.8%.
Regarding `Cc1ccc(S(=O)(=O)NCCNc2nccc(-c3c(-c4ccc(O)cc4)nc4sccn34)n2)cc1`, the growth is 85.3%.
In the case of `CCCCCCCCCCCCCCCCCCOc1ccc(CC(=O)OCC[N+]2(C)CCCCC2)cc1`, the growth was 92.2%.
Regarding `COc1ccc(-c2nn(-c3ccc(NC(=O)c4cc(C(F)(F)F)cc(C(F)(F)F)c4)cc3)cc2-c2ccncc2)cc1Cl`, the growth is 77.1%.
With `CC1=CC(C)(C)Nc2ccc(Cc3ccc4c(c3)C(C)=CC(C)(C)N4)cc21`, the growth was -12.4% (active).
For `CN(C)Cc1ccc(C(=O)Nc2ccc3ncnc(Nc4ccc(Oc5cccc(F)c5)c(Cl)c4)c3c2)cc1` the value was -63% (active); for `CN1CCN(c2ccc(Nc3nc(NCCCNS(=O)(=O)c4ccc(Cl)cc4)c4sccc4n3)cc2)CC1`, -47.7% (active); for `COc1cc(/C=C/C(=O)c2c(C)nc3ccccc3c2/C=C/c2ccccc2)cc(OC)c1OC`, 7.7% (active).
On to `COc1ccc(-n2nc(C)c3c(Nc4ccc(NC(=O)Nc5cc(C(F)(F)F)ccc5F)cc4)ncnc32)cc1`, for which the growth is 29.6%.
Turning to `COc1cc(/C=C/C(=O)c2ccc(Nc3ncnc4cc(OC)c(OC)cc34)cc2)cc(OC)c1`, the growth is 101%.
For `C=C(C)[C@@H]1CC[C@]2(C(=O)N3CCN(C)CC3)CC[C@]3(C)[C@H](CC[C@@H]4[C@@]5(C)C/C(=C/c6ccc(C(F)(F)F)cc6)C(=O)C(C)(C)[C@@H]5CC[C@]43C)[C@@H]12` the value was 107%; for `Cc1cc(NCc2cc(Nc3ccnc4cc(Cl)ccc34)ccc2F)nc(N2CCN(C)CC2)n1`, -45.9% (active).
As for `COc1cc2c(c(OC)c1OC)C(=O)CC(c1cccc(NC(=O)c3ccccc3Br)c1)O2` (stereo not given), the growth is 85.1%.
In the case of `C=C(C)[C@@H]1CC[C@]2(C(N)=O)CC[C@]3(C)[C@H](CC[C@@H]4[C@@]5(C)CCCNC(C)(C)[C@@H]5CC[C@]43C)[C@@H]12`, the growth is 78.3%.
For `Cc1nc(C)c(-c2nn3c(-c4cccc(F)c4)nnc3s2)s1`, the growth was 89.5%.
Take `CCCCOc1nc2cc(Cl)ccc2cc1/C=C/c1cc(/C=C/c2cc3ccc(Cl)cc3nc2OCCCC)n(-c2ccccc2)n1`: the growth is 92%.
On to `C#Cc1cccc(NC(=O)c2ccccc2NC(=O)C=C)c1`, for which the growth was 70.9% [8.25 µM].
